# PubChem BioAssay (Tox21)
# Inconclusive results are not listed. Where a call stands in place of a potency, no number is given. Active and inactive are the calls of the source. Calls follow the shape of the dose curve; as a rule, active = well fitted curve in the direction sought with a large enough effect in the repeat runs; inconclusive = weak or mixed curves; inactive = no such curve, though single readings can be large; an effect the other way counts as inactive or inconclusive.
# Key:
# [1] = A CellTox Green Cytotoxicity Assay to monitor cytotoxicity in HEK293 cells - 24 hour (AID 1224875); also: nearly all actives have a fitted effect of over 45% in size; also: potency is read from the fitted curve at half-maximal effect
# Procedure, shortened: (§1)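 Read-out: fluorescence of a cell-impermeant cyanine dye staining DNA of dead cells, proportional to cytotoxicity. HEK293, 600 cells/well with reagent, compound (23 nL DMSO) added after 5 h; reads at 0, 8, 16, 24, 32, 40 h.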
# [2] = A CellTox Green Cytotoxicity Assay to monitor cytotoxicity in HepG2 cells - 16 hour (AID 1224876); also: nearly all actives have a fitted effect of over 45% in size; also: potency is read from the fitted curve at half-maximal effect
# Procedure, shortened: (§2)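 HepG2, 600 cells/well premixed w/ CellTox Green; 5 h settle, 37 C/5% CO2; pintool cpd add (DMSO); 37 C, 40 h; fluorescence read at 0, 8, 16, 24, 32, 40 h.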
# [3] = qHTS RealTime-Glo MT Cell Viability Assay in HepG2 cells - 32 hour (AID 1224877); also: nearly all actives have a fitted effect of over 55% in size; also: potency is read from the fitted curve at half-maximal effect
# Procedure, shortened: (§3)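 HepG2 cells (600/well) were dispensed with RealTime-Glo reagents, incubated 5 h at 37 °C, then treated with compounds in DMSO for up to 40 h. Nonlytic NanoLuc luminescence reflecting viable cells was read at each stated time point.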
# [4] = A CellTox Green Cytotoxicity Assay to monitor cytotoxicity in HepG2 cells - 40 hour (AID 1224879); also: nearly all actives have a fitted effect of over 40% in size; also: potency is read from the fitted curve at half-maximal effect
# Procedure, shortened: as §2
# [5] = qHTS RealTime-Glo MT Cell Viability Assay in HEK293 cells - 0 hour (AID 1224880); also: top concentration of the series differs between compounds; nearly all actives have a fitted effect of over 45% in size
# Procedure, shortened: (§4)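 Luminescence readout at each listed time point; HEK293, 600 cells/well, RealTime-Glo MT reagent added with cells; compounds pinned (23 nL in DMSO) after 5 h at 37 C; continuous culture at 37 C.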
# [6] = A CellTox Green Cytotoxicity Assay to monitor cytotoxicity in HEK293 cells - 32 hour (AID 1224881); also: nearly all actives have a fitted effect of over 40% in size; also: potency is read from the fitted curve at half-maximal effect
# Procedure, shortened: as §1
# [7] = A CellTox Green Cytotoxicity Assay to monitor cytotoxicity in HepG2 cells - 0 hour (AID 1224882); also: nearly all actives have a fitted effect of over 35% in size
# Procedure, shortened: as §2
# [8] = A CellTox Green Cytotoxicity Assay to monitor cytotoxicity in HepG2 cells - 32 hour (AID 1224883); also: nearly all actives have a fitted effect of over 50% in size; also: potency is read from the fitted curve at half-maximal effect
# Procedure, shortened: as §2
# [9] = A CellTox Green Cytotoxicity Assay to monitor cytotoxicity in HEK293 cells - 8 hour (AID 1224884); also: nearly all actives have a fitted effect of over 35% in size; also: potency is read from the fitted curve at half-maximal effect
# Procedure, shortened: as §1
# [10] = qHTS RealTime-Glo MT Cell Viability Assay in HepG2 cells - 16 hour (AID 1224885); also: nearly all actives have a fitted effect of over 50% in size; also: potency is read from the fitted curve at half-maximal effect
# Procedure, shortened: as §3
# [11] = qHTS RealTime-Glo MT Cell Viability Assay in HEK293 cells - 24 hour (AID 1224886); also: nearly all actives have a fitted effect of over 50% in size; also: potency is read from the fitted curve at half-maximal effect
# Procedure, shortened: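 HEK293 cells seeded with NanoLuc/prosubstrate reagent, rested 5 h at 37 C, then dosed and kept at 37 C up to 40 h. Nonlytic real-time luminescence from viable cells read at 0, 8, 16, 24, 32 and 40 h.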
# [12] = qHTS RealTime-Glo MT Cell Viability Assay in HEK293 cells - 8 hour (AID 1224887); also: nearly all actives have a fitted effect of over 50% in size; also: potency is read from the fitted curve at half-maximal effect
# Procedure, shortened: as §4
# [13] = A CellTox Green Cytotoxicity Assay to monitor cytotoxicity in HEK293 cells - 16 hour (AID 1224888); also: nearly all actives have a fitted effect of over 35% in size; also: potency is read from the fitted curve at half-maximal effect
# Procedure, shortened: as §1
# [14] = qHTS RealTime-Glo MT Cell Viability Assay in HepG2 cells - 0 hour (AID 1224889); also: nearly all actives have a fitted effect of over 50% in size
# Procedure, shortened: as §3
# [15] = A CellTox Green Cytotoxicity Assay to monitor cytotoxicity in HepG2 cells - 8 hour (AID 1224890); also: nearly all actives have a fitted effect of over 45% in size; also: potency is read from the fitted curve at half-maximal effect
# Procedure, shortened: as §2
# [16] = qHTS assay to identify small molecule antagonists of the estrogen receptor alpha (ER-alpha) signaling pathway using the BG1 cell line in the presence of 0.1 nM 17-beta-estradiol - cell viability counter screen (AID 1259241); also: nearly all actives have a fitted effect of over 40% in size; also: potency is read from the fitted curve at half-maximal effect
# Procedure, shortened: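 Cells were plated and left 24 hr, compounds in DMSO were pinned in, 17beta-estradiol was added to 0.1 nM final, and after 22 hr CellTiter-Fluor reagent was added for 30 min before fluorescence was read.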
# [17] = A CellTox Green Cytotoxicity Assay to monitor cytotoxicity in HepG2 cells - 24 hour (AID 1224878); also: nearly all actives have a fitted effect of over 45% in size; also: potency is read from the fitted curve at half-maximal effect
# Procedure, shortened: as §2
# [18] = qHTS assay to identify small molecule antagonists of the androgen receptor (AR) signaling pathway using the MDA cell line in the presence of 0.5 nM R1881 - cell viability counter screen (AID 1259242); also: nearly all actives have a fitted effect of over 45% in size; also: potency is read from the fitted curve at half-maximal effect
# Procedure, shortened: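 Live-cell protease fluorescence, CellTiter-Fluor, 30 min at 37C. Cells: MDA-kb2, 3,000/well, preincubated 5 hr. Compounds plus 0.5 nM R1881 final, 16 hr, 37C, 0% CO2.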
# [19] = target: Androgen receptor (Homo sapiens) (UniProt P10275); assay: qHTS assay to identify small molecule antagonists of the androgen receptor (AR) signaling pathway using the MDA cell line in the presence of 0.5 nM R1881 (AID 1259243); also: nearly all actives have a fitted effect of over 50% in size
# Androgen receptor (Homo sapiens), sequence (P10275 whole entry, looked up): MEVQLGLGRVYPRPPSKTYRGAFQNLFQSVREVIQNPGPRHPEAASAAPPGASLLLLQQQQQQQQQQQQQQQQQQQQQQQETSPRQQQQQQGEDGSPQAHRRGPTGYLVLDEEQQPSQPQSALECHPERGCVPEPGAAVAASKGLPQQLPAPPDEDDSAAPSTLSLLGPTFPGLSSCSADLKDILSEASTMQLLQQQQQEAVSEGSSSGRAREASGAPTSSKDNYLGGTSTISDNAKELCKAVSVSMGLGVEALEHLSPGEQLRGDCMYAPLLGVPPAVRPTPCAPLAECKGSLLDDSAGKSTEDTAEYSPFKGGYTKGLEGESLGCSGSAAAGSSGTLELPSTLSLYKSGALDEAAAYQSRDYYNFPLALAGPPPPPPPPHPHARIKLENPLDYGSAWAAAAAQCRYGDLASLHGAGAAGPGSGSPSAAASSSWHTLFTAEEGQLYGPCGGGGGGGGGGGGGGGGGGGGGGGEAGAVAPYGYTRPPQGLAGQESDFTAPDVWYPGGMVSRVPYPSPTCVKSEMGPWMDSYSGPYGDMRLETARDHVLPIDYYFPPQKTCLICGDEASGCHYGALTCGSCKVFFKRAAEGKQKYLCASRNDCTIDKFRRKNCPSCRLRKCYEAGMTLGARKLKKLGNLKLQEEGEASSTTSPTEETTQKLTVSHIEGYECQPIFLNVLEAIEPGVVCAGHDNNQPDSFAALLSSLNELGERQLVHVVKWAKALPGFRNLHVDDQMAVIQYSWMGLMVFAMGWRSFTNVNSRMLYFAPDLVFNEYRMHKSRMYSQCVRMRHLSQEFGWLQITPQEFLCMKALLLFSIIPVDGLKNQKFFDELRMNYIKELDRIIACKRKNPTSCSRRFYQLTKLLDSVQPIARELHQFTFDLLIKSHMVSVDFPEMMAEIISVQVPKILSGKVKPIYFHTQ
# Procedure, shortened: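 MDA-kb2, MMTV-luc (AR/GR elements); 3,000 cells/well; cpd + 0.5 nM R1881 final; 16 hr 37C, 0% CO2; ONE-Glo 30 min RT; luminescence.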
# [20] = target: Estrogen receptor (Homo sapiens) (UniProt P03372); assay: qHTS assay to identify small molecule antagonists of the estrogen receptor alpha (ER-alpha) signaling pathway using the BG1 cell line in the presence of 0.1 nM 17-beta-estradiol (AID 1259244); also: nearly all actives have a fitted effect of over 50% in size
# Estrogen receptor (Homo sapiens), sequence (P03372 whole entry, looked up): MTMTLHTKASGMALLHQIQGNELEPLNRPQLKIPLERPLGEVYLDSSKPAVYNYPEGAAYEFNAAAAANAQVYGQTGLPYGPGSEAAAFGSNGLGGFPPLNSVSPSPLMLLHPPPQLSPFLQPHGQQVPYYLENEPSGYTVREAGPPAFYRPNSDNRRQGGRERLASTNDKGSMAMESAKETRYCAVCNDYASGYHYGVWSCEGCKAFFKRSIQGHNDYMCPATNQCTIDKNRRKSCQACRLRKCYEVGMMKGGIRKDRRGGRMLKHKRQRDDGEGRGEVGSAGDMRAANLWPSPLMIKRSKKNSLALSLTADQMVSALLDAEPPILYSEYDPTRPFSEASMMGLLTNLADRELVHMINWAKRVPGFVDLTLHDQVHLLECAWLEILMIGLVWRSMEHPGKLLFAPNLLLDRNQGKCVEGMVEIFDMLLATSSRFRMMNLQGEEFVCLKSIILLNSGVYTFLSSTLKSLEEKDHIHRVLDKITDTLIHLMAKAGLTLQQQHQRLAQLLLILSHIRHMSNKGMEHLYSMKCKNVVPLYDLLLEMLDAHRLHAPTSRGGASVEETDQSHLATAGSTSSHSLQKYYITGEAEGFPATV
# Procedure, shortened: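 Luminescence after ONE-Glo (30 min, room temperature) measured ERE-luciferase activity in VM7Luc4E2 cells treated 22 h with compound and 0.1 nM final 17beta-estradiol as stimulator.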
Compound,Potency [1],Potency [2],Potency [3],Potency [4],Potency [5],Potency [6],Potency [7],Potency [8],Potency [9],Potency [10],Potency [11],Potency [12],Potency [13],Potency [14],Potency [15],Potency [16],Potency [17],Potency [18],Potency [19],Potency [20]
CN(C)CCOc1ccc(/C(=C(/CCCl)c2ccccc2)c2ccccc2)cc1,45.8 µM (active),32.5 µM (active),40.9 µM (active),32.5 µM (active),inactive,40.9 µM (active),inactive,32.5 µM (active),45.8 µM (active),40.9 µM (active),40.9 µM (active),40.9 µM (active),45.8 µM (active),inactive,36.4 µM (active),inactive,–,–,–,–
CCCCCN=C(N)N/N=C/c1c[nH]c2ccc(OC)cc12,6.74 µM (active),6.74 µM (active),5.35 µM (active),5.35 µM (active),–,6.01 µM (active),–,6.01 µM (active),15.1 µM (active),7.56 µM (active),4.77 µM (active),8.49 µM (active),7.56 µM (active),–,10.7 µM (active),29.8 µM (active),5.35 µM (active),13.3 µM (active),–,–
Clc1ccc2c(Cl)ccnc2c1,inactive,inactive,inactive,inactive,inactive,inactive,inactive,inactive,inactive,inactive,inactive,inactive,inactive,inactive,inactive,inactive,–,inactive,inactive,inactive
CC1CCC(C(C)(C)O)CC1 (stereo not given),inactive,inactive,inactive,inactive,inactive,inactive,–,inactive,inactive,inactive,inactive,inactive,inactive,inactive,inactive,inactive,inactive,–,inactive,–
CCN(CC)c1ccc(C=O)cc1,inactive,inactive,inactive,inactive,–,inactive,–,inactive,inactive,inactive,–,–,inactive,inactive,inactive,inactive,inactive,inactive,–,inactive
CSc1ccc(O)cc1C,inactive,inactive,inactive,inactive,inactive,inactive,–,inactive,inactive,inactive,inactive,–,inactive,inactive,inactive,–,inactive,inactive,–,–
CCc1cccc(C)c1N(C(=O)C(=O)O)C(C)COC (stereo not given),inactive,inactive,inactive,inactive,inactive,inactive,–,inactive,inactive,inactive,inactive,inactive,inactive,inactive,inactive,inactive,inactive,inactive,inactive,inactive
SC1CCCCC1,inactive,inactive,inactive,inactive,inactive,inactive,inactive,inactive,inactive,inactive,inactive,inactive,inactive,inactive,inactive,inactive,–,inactive,–,–
CCN(CCC#N)c1ccc(N=Nc2ccc([N+](=O)[O-])cc2)cc1,inactive,inactive,inactive,inactive,inactive,inactive,inactive,inactive,inactive,inactive,inactive,inactive,inactive,inactive,inactive,inactive,–,inactive,inactive,–
CCOc1nc(F)cc2nc(S(=O)(=O)Nc3c(Cl)cccc3C(=O)OC)nn12,inactive,inactive,inactive,inactive,inactive,inactive,–,inactive,inactive,inactive,inactive,inactive,inactive,inactive,inactive,inactive,inactive,–,inactive,inactive
O=C1CCC(=O)N1,inactive,inactive,inactive,inactive,–,inactive,–,inactive,inactive,inactive,–,–,inactive,inactive,inactive,–,inactive,inactive,inactive,inactive
CCOC(=O)OC(=O)OCC,inactive,inactive,inactive,inactive,–,inactive,inactive,inactive,inactive,inactive,inactive,inactive,inactive,inactive,inactive,–,inactive,inactive,inactive,inactive
NC(=O)c1ccccc1Cl,inactive,inactive,inactive,inactive,inactive,inactive,–,inactive,inactive,inactive,inactive,inactive,inactive,inactive,inactive,inactive,inactive,inactive,–,inactive
Cc1ccc(C=O)cc1,inactive,inactive,inactive,inactive,inactive,inactive,inactive,inactive,inactive,inactive,inactive,inactive,inactive,inactive,inactive,inactive,–,inactive,–,inactive
ClC(c1ccccc1)(c1ccccc1)c1ccccc1,inactive,inactive,inactive,inactive,inactive,inactive,inactive,inactive,inactive,inactive,inactive,inactive,inactive,inactive,inactive,inactive,–,inactive,–,–
